Tested on: HepG2
Experiment: GSK_TCMDC: Percent inhibition of human HepG2 cell line. Test compounds present at 10uM.
Type: functional

Row | Compound | Inhibition
1 | CC1c2cccc(O)c2CCN1CCc1ccc(Cl)c(Cl)c1.Cl (stereo not given) | 18%
2 | c1ccc(CN2CCc3cc4nccc(N5CCNCC5)c4cc32)cc1 | 9%
3 | COc1cc2nc(N3CCC(CNC(=O)c4ccc(-c5ccc(C(F)(F)F)cc5)cc4)CC3)nc(N)c2cc1OC | 94%
4 | COc1ccc(C2(CNCC(O)c3cccc([N+](=O)[O-])c3)CCCCC2)cc1OC.Cl (stereo not given) | 0%
5 | COc1ccc(Nc2nc(=Nc3ccccc3)nc(NN=Cc3cc(Cl)ccc3O)[nH]2)cc1 | 55%
6 | CCn1c(-c2nonc2N)nc2c(-c3cccc(NC(=O)Nc4cccc(Cl)c4)c3)ncc(OCCCN)c21.O=C(O)C(F)(F)F | 9%
7 | CCCCCC(C)C(C)c1cc(O)c2c(c1)OC(C)(C)CC2(O)c1ccccn1 (stereo not given) | 0%
8 | Cl.NOCCCOc1ccc(Cl)cc1 | 12%
9 | COc1ccc(Nc2nccc(-c3ccc(NC(=O)c4cc5cc(F)ccc5[nH]4)cc3)n2)cc1 | 21%
10 | CC(Oc1cccc(Cl)c1)C(=O)N1CCc2ccccc21 (stereo not given) | 4%
11 | CCOc1cc(C(=O)NC2CCN(Cc3ccccc3)C2)ccc1-c1nc2cc(Cl)ccc2[nH]1 (stereo not given) | 7%
12 | CC(C)(C)c1cc(C(=O)Nc2ccc(C(=N)N)cc2)c(O)c(C(C)(C)C)c1.O=C(O)C(F)(F)F | 4%
13 | COc1ccc(CCNCCCCCCNCCCc2ccc(Cl)cc2)cc1OC.Cl | 36%
14 | CN1CCN(CCCNCc2cccc(Nc3nccc(Nc4ccc(Oc5ccccc5)cc4)n3)c2)CC1 | 97%
15 | O=C(CCCCCNC(=O)c1ccc(O)c(-c2ccc(Cl)c(Cl)c2)c1)NC1CCCCCC1 | 0%

Reference: ChEMBL document CHEMBL1157539, “Thousands of chemical starting points for antimalarial lead identification” (Nature, 2010)
